Experimental findings from the supplement of paper PMC9262897, “Low-cost anti-mycobacterial drug discovery using engineered E. coli” (Nature Communications, 2022) are described below.

Each structure is given as a SMILES string. Structures can show the parent of a compound that is named as a salt. ± gives the standard deviation of the averaged measurements.

The test concerns E. coli TESEC Alr+ wild-type control. Nature of the test: growth (OD600 after 10 h); higher = more growth (less inhibition). To be noted: compound 0.1 mM; raw OD600 reference: median of DMSO wells 0.49, cell-free background 0.052. Here is the method: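 TESEC Mtb Alr E. coli (ΔaraC ΔtolC ΔentC Δalr ΔdadX, arabinose-inducible Mtb Alr) or the Alr+ wild-type control strain, grown in defined M9-fructose medium without D-alanine in 96-well plates with Prestwick library compounds at 0.1 mM and 1% DMSO. Low Alr induction is 0.1 µM arabinose and high induction is 10 mM arabinose.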
`CCCNC(C)(C)COC(=O)c1ccccc1` [Meprylcaine hydrochloride] displayed a growth of 0.6187 ± 0.0042.

For `CN1CCC(=C2c3ccccc3CCc3cccnc32)CC1` [Azatadine maleate], the growth turned out to be 0.59 ± 0.059.

`CNC(=C[N+](=O)[O-])NCCSCc1csc(CN(C)C)n1` [Nizatidine] gave a growth of 0.561 ± 0.066.

Molecule `Fc1ccc(C(c2ccc(F)cc2)N2CCN(C/C=C/c3ccccc3)CC2)cc1` [Flunarizine dihydrochloride] came in with a growth of 0.234 ± 0.0076.

In the case of `CC(C(=O)O)c1cccc(C(=O)c2ccccc2)c1` (stereo not given) [Ketoprofen], the growth is 0.533 ± 0.084.

Regarding `C1N2CN3CN1CN(C2)C3` [Methenamine], the growth amounted to 0.59 ± 0.14.

The molecule `Cc1c(N(C)CS(=O)(=O)O)c(=O)n(-c2ccccc2)n1C` [Dipyrone] gave a growth of 0.473 ± 0.039.

In turn, `Cc1onc(-c2ccccc2)c1-c1ccc(S(N)(=O)=O)cc1` [Valdecoxib] showed a growth of 0.388 ± 0.027.

On to `O=C(C1CCCCC1)N1CC(=O)N2CCc3ccccc3C2C1` (stereo not given) [Praziquantel], for which the growth was determined as 0.447 ± 0.019.

Take `Clc1ccc(Cn2c(CN3CCCC3)nc3ccccc32)cc1` [Clemizole hydrochloride]: the growth is 0.452 ± 0.049.

As for `O=C(O)c1ccccc1OP(=O)(O)O` [Fosfosal], the growth is 0.561 ± 0.049.

The molecule `COc1ccc(C2CNC(=O)C2)cc1OC1CCCC1` (stereo not given) [Rolipram] displayed a growth of 0.623 ± 0.011.

In turn, `CCC1=C(C)CN(C(=O)NCCc2ccc(S(=O)(=O)NC(=O)N[C@H]3CC[C@H](C)CC3)cc2)C1=O` [Glimepiride] had a growth of 0.434 ± 0.034.

As for `CC(=O)Nc1c(I)c(C(=O)N[C@H]2C(O)O[C@H](CO)[C@@H](O)[C@@H]2O)c(I)c(N(C)C(C)=O)c1I` (stereo not given in full) [Metrizamide], the growth was found to be 0.61 ± 0.014.

In the case of `CN(C(=O)C(Cl)Cl)c1ccc(OC(=O)c2ccco2)cc1` [Diloxanide furoate], the growth is 0.609 ± 0.087.

As to `Cc1c(Cl)cccc1Nc1ccccc1C(=O)O` [Tolfenamic acid], the growth is 0.0743 ± 0.0023.

For the molecule `COc1ccc(C(=O)CC(=O)c2ccc(C(C)(C)C)cc2)cc1` [Avobenzone], the growth amounted to 0.533 ± 0.076.

`NCc1ccccc1CC(=O)N[C@@H]1C(=O)N2C(C(=O)O)=C(CSc3nnnn3CC(=O)O)CS[C@H]12` [Ceforanide] had a growth of 0.501 ± 0.055.

Molecule `CN(C)CCCN1c2ccccc2CCc2ccccc21` [Imipramine hydrochloride] displayed a growth of 0.452 ± 0.015.

Molecule `COc1ccc(-c2cc(=O)c3c(O)cc(O[C@@H]4O[C@H](CO[C@@H]5O[C@@H](C)[C@H](O)[C@@H](O)[C@H]5O)[C@@H](O)[C@H](O)[C@H]4O)cc3o2)cc1O` [Diosmin] returned a growth of 0.578 ± 0.14.

Turning to `COC(=O)N/N=C/c1c[n+]([O-])c2ccccc2[n+]1[O-]` [Carbadox], the growth turned out to be 0.143 ± 0.0067.

In turn, `N=C(N)NC(=O)c1nc(Cl)c(N)nc1N` [Amiloride hydrochloride dihydrate] returned a growth of 0.497 ± 0.071.

Take `Nc1nc(Cl)nc2c1ncn2[C@H]1C[C@H](O)[C@@H](CO)O1` [Cladribine]: the growth was 0.577 ± 0.12.

For `CO[C@@]1(NC(=O)C2SC(=C(C(N)=O)C(=O)O)S2)C(=O)N2C(C(=O)O)=C(CSc3nnnn3C)CS[C@@H]21` (stereo not given in full) [Cefotetan], the growth was determined as 0.0443 ± 0.00044.

Molecule `CC(=O)O[C@H]1C[C@@]2(C)[C@@H](C[C@@H](O)[C@H]3[C@@]4(C)CC[C@@H](O)[C@@H](C)[C@@H]4CC[C@@]32C)/C1=C(\CCC=C(C)C)C(=O)O` [Fusidic acid sodium salt] showed a growth of 0.05317 ± 0.00047.

The molecule `COc1ccc(CN(CCN(C)C)c2ccccn2)cc1` [Pyrilamine maleate] yielded a growth of 0.528 ± 0.077.

Consider `C#C[C@]1(O)CC[C@H]2[C@@H]3CCC4=Cc5oncc5C[C@]4(C)[C@H]3CC[C@@]21C` [Danazol], for which the growth was found to be 0.46 ± 0.05.

Consider `CCN(CC)C(C)CN1c2ccccc2Sc2ccccc21` (stereo not given) [Ethopropazine hydrochloride], for which the growth turned out to be 0.469 ± 0.026.

The molecule `CCCNC(C)C(=O)Nc1c(C)csc1C(=O)OC` (stereo not given) [Articaine hydrochloride] yielded a growth of 0.47 ± 0.023.

In the case of `Cc1ccc(Cl)c(Nc2ccccc2C(=O)O)c1Cl` [Meclofenamic acid sodium salt monohydrate], the growth is 0.139 ± 0.011.

With `CC(=O)Nc1ccc(OCC(O)CNC(C)C)cc1` (stereo not given) [Practolol], the growth stood at 0.643 ± 0.039.

`CN(C)CCOC(=O)COc1ccc(Cl)cc1` [Meclofenoxate hydrochloride] returned a growth of 0.511 ± 0.083.

The molecule `NCCNCCNCCNCCN` [Tetraethylenepentamine pentahydrochloride] returned a growth of 0.4747 ± 0.0042.

`C#C[C@]1(O)CC[C@H]2[C@@H]3CCC4=CC(=O)CC[C@@H]4[C@H]3CC[C@@]21C` [Norethindrone] registered a growth of 0.427 ± 0.016.

`Nc1c(Br)cc(Br)cc1CN[C@H]1CC[C@H](O)CC1` [Ambroxol hydrochloride] displayed a growth of 0.626 ± 0.055.
